Laboratory results published in PubChem BioAssay.
Results filed as inconclusive are left out. Activity calls are given as the source filed them. Rule as the data show it, unless noted: active = percent of DMSO control GFP below about 86%; inactive = the rest, inconclusive results apart.

What was measured:
[1] = yeast TOR pathway RPL19A-GFP modulators, primary screen, cell-based, S. cerevisiae, multiplex flow cytometry (AID 1862);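 also: lower values mimic rapamycin by blocking the RPL19A rise seen in DMSO cells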; conditions: S. cerevisiae RPL19A-GFP strain, flow cytometry fluorescence, 3 h; at 10 µM; stronger effect = lower value
[2] = modulators of MEP2-GFP levels in yeast, primary screen, S. cerevisiae, multiplex flow cytometry (AID 1867;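 active = GFP response, as percent of the DMSO control, above the screen-wide mean plus 3 SD, about 139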;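 also: median GFP channel fluorescence of barcode-gated MEP2-GFP cells measured by flow cytometry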); conditions: S. cerevisiae MEP2-GFP strain, 3 h, at 10 µM, stronger effect = higher value, 100% means same as DMSO wells
[3] = modulators of CIT2-GFP expression in yeast, primary screen, S. cerevisiae, GFP fusion, multiplex flow cytometry (AID 1870;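 active = percent response above a set limit, the screen-wide mean plus 3 SD, cut at about 130% in these data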;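 also: barcoded CIT2-GFP strain pooled with four other GFP strains with rapamycin as positive control; median GFP fluorescence per well over plate mean of DMSO wells so 100% = DMSO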); conditions: 3 h, at 10 µM, stronger effect = higher value
[4] = modulators of LAP4-GFP expression in yeast, primary screen, S. cerevisiae, multiplex flow cytometry (AID 1873;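 active = GFP signal, as percent of the solvent control, above the screen mean plus 3 SD, about 149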); conditions: 3 h, at 10 µM, stronger effect = higher value
[5] = modulators of AGP1-GFP expression in yeast TOR pathway, primary screen, cell-based, multiplex flow cytometry, S. cerevisiae (AID 1887;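 active = GFP signal above the screen-wide mean plus 3 SD, that is over about 124.5% of the solvent control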;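 also: AGP1-GFP fusion strain of S. cerevisiae within a five-strain barcoded multiplex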); conditions: 3 h, at 10 µM, stronger effect = higher value
[6] = inhibitors of CD8+ T cell-vesicle binding, pilot screen, LFA-1/ICAM-1 modulator project, MLPCN validation set, flow cytometry (AID 2523;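 active = response below a set limit, under 55% cells CD8-positive and vesicle-bound, and CD8 cells' 90th-percentile brightness under 279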;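 as to vesicle binding response: mean PE anti-B7-1 fluorescence of CD8+ cells relative to row control; 100% = QL9-loaded vesicles with DMSO vehicle in the same plate row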); conditions: 2C mouse CD8+ T cells, at 7 µM, stronger effect = lower value; double positive events: measured here: CD8+/vesicle+ event percentage
[7] = molecular target: Integrin beta-1 (Homo sapiens) + Integrin alpha-4 (Homo sapiens) (UniProt P13612+P05556); assay: inhibition of HUTS-21 binding to VLA-4, pilot screen, VLA-4 allosteric modulator project, U937 cells, HUTS-21 mAb, flow cytometry, validation set (AID 2674;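 active = inhibition above 50%, about 3 SD of the validation set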;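 also: antibody binding induced by the VLA-4 ligand LDV present at three times its Kd; 0% = LDV ligand with antibody and no compound and 100% = antibody without LDV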); conditions: HUTS-21 LIBS mAb binding, at 6.7 µM, stronger effect = higher value, binding induced by LDV ligand
[8] = superoxide lowering in aged yeast cells, pilot screen, validation compound set (AID 2706;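 active = superoxide response below 65% of plate, a cut near 3 SD across the whole screen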;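 also: yeast exposed to compound for one week at 30 degrees C before staining; 100% = mean of all compound wells on the same plate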); conditions: S. cerevisiae aging, superoxide DHE fluorescence; at 10 µM; stronger effect = lower value
[9] = molecular target: Beta-adrenergic receptor kinase 1 (Homo sapiens) (UniProt P25098); assay: GRK2 binders displacing RNA aptamer, biochemical, validation, human GRK2, bead flow cytometry (AID 488806;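 active = aptamer binding inhibition above 30%, about 3 SD of noise from non-fluorescent compounds; inactive = inhibition at or below 30%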); conditions: bead-bound GRK2, FAM-aptamer displacement, at 10 µM, stronger effect = higher value
[10] = molecular target: Beta-2 adrenergic receptor (Homo sapiens) (UniProt P07550); assay: beta2AR agonists driving receptor internalization, pilot screen, cell-based, FAP fluorogen, flow cytometry, validation set (AID 504459;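 active = percent response above 42, roughly 3 SD of non-fluorescent test compounds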;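 also: agonist-driven loss of surface beta2AR via internalization measured by FAP dye flow cytometry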); conditions: Am2.2-beta2AR cells, FAP surface receptor flow cytometry; at 10 µM; stronger effect = higher value
[11] = molecular target: AP-2 complex subunit beta (Homo sapiens) (UniProt P63010); assay: inhibitors of arrestin peptide binding to AP2, pilot screen, biochemical, validation set, GST-AP2 beads, flow cytometry (AID 504541;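 active = inhibition above 54%, about 3 SD of non-fluorescent compounds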;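 also: AP2 carries R879A mutation and is captured from E. coli lysate; bead-bound FITC arrestin peptide fluorescence measuring arrestin peptide binding to AP2; 0% = DMSO wells and 100% = excess unlabeled arrestin peptide control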); conditions: FITC arrestin peptide, at 10 µM, stronger effect = higher value, AP2 beta2 appendage fragment, R879A mutant
[12] = yeast V-ATPase proton transport modulators, S. cerevisiae, pHLuorin, HTS validation (AID 504600; in the data active = response above about 15%;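 also: plate controls were DMSO for no effect and reference compound for full effect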); conditions: S. cerevisiae pHLuorin cytosolic pH, at 10 µM, stronger effect = higher value
[13] = test system: anti-desmoglein-3 scFv antibody binding to human DSG3; assay: inhibitors of anti-DSG3 scFv binding to DSG3, pilot screen, biochemical, validation compound set, bead-based, flow cytometry (AID 588368;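 active = binding below the plate cutoff, the plate median minus 3 SD, with a reading above zero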;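 also: signal is the median channel fluorescence of bead-bound GFP antibody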); conditions: Protein G beads, DSG3-Fc, scFv-GFP binding, at 10 µM, stronger effect = lower value
[14] = inhibitors of fungal efflux pumps CDR1, CDR2, MDR1, pilot screen, validation compound set, multiplex, phenotypic (AID 588506;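 active = efflux inhibition above 0.42, the validation set average plus 4 SD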;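 also: Nile Red retained in cells so higher fluorescence means more efflux inhibition; 0 = negative control wells and 1 = enniatin B 25 µM full block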); conditions: S. cerevisiae pump-expressing triplex, Nile Red efflux flow cytometry; at 10 µM; stronger effect = higher value; the pumps come from Candida albicans
[15] = molecular target: ATP-binding cassette sub-family B member 6 (Homo sapiens) (UniProt Q9NP58); assay: ABCB6 transporter inhibitors, pilot screen, K562-ABCB6 cells, flow cytometry, validation set (AID 588550;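 active = inhibition above the screen-wide mean plus 3 SD, about 51%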;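 also: 0% = DMSO wells and 100% = benzethonium chloride 70 µM positive control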); conditions: K562-ABCB6 porphyrin accumulation, 1 h, at 10 µM, stronger effect = higher value
[16] = promoters of myeloid differentiation in arrested cells, primary screen, cell-based, GFP/MAC1 double positive, flow cytometry, validation set (AID 588685;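 active = differentiation response of at least 50%, scaled between solvent and reference control, from cells with both markers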;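 also: compound exposure lasts four days before antibody staining and flow analysis; 0% = DMSO wells and 100% = 5 µM fulvestrant positive control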); conditions: ER-HoxA9 marrow cells, stronger effect = higher value, normalized: vehicle 0, fulvestrant 100

Chain of Beta-adrenergic receptor kinase 1 (Homo sapiens) (P25098 whole entry, looked up): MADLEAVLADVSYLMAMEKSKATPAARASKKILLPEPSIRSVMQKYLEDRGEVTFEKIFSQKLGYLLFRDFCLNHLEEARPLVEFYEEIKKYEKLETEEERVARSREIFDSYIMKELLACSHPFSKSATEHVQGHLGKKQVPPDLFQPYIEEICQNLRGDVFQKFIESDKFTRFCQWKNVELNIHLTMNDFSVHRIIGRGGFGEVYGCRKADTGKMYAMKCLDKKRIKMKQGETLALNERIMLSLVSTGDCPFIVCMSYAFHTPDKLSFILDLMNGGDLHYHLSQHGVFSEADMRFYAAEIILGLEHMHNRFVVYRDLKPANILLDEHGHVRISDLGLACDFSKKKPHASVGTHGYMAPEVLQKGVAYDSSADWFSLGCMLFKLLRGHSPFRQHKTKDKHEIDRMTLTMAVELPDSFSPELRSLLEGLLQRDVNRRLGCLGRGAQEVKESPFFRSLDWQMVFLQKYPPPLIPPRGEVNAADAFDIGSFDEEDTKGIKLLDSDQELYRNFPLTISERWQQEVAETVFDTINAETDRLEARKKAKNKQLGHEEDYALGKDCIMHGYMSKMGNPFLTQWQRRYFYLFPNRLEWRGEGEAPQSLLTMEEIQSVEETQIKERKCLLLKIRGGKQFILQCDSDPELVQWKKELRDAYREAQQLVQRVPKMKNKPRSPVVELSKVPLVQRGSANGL
Chain of Beta-2 adrenergic receptor (Homo sapiens) (P07550 whole entry, looked up): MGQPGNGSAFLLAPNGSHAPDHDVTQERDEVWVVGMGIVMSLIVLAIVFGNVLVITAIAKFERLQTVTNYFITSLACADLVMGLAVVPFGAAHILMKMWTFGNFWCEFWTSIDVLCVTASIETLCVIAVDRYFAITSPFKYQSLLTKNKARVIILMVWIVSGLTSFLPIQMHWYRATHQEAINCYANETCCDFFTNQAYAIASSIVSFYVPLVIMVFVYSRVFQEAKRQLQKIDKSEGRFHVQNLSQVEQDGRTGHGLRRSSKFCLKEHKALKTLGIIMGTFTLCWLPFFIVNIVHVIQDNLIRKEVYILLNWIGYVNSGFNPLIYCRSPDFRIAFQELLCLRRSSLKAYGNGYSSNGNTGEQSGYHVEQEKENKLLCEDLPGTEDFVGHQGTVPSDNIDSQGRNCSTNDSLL
Chain of ATP-binding cassette sub-family B member 6 (Homo sapiens) (Q9NP58 whole entry, looked up): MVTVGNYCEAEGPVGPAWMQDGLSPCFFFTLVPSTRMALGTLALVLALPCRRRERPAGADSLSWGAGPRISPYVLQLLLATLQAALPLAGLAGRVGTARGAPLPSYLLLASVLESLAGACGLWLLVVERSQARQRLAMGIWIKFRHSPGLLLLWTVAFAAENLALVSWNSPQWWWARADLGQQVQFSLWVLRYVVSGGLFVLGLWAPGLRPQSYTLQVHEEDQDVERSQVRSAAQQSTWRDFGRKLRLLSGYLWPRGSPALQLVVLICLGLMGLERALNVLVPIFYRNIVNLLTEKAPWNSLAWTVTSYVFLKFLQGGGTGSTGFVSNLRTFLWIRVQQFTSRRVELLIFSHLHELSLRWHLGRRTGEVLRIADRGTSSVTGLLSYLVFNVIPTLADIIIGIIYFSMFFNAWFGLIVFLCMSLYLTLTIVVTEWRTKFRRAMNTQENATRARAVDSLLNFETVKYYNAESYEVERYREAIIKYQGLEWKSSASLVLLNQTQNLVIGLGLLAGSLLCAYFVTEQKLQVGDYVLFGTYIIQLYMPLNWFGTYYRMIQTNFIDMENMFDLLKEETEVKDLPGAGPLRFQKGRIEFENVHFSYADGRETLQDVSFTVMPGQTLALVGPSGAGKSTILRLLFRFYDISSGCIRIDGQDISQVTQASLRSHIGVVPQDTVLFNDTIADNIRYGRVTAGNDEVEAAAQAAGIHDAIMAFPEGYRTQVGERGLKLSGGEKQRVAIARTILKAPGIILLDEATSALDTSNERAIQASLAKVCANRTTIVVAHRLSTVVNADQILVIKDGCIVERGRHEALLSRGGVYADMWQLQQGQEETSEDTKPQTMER
Chain of AP-2 complex subunit beta (Homo sapiens) (P63010 whole entry, looked up, the tested form may be a part, one chain of several): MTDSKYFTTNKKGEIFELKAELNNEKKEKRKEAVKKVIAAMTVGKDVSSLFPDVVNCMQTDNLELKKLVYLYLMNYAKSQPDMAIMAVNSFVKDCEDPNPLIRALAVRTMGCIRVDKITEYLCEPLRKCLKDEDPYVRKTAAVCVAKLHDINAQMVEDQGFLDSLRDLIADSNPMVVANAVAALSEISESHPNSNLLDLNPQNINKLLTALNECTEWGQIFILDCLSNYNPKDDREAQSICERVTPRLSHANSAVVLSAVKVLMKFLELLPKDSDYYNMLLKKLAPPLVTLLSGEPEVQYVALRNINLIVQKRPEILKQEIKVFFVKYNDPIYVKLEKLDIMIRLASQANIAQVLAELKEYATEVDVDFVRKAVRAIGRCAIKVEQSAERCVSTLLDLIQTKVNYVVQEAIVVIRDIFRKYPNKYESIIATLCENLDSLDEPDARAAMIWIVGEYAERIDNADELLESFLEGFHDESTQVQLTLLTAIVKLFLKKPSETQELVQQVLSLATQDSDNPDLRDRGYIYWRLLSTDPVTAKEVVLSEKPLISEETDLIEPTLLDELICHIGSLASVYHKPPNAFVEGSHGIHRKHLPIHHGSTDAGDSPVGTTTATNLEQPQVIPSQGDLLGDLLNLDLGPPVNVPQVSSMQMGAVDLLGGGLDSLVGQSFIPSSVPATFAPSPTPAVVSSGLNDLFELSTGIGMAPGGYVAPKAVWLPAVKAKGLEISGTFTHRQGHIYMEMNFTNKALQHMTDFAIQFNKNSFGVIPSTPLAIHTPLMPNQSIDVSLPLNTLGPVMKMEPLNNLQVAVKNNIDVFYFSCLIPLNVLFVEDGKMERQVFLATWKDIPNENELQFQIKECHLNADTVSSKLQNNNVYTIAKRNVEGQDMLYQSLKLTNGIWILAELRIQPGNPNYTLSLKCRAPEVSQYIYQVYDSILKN
Chain of Integrin beta-1 (Homo sapiens) + Integrin alpha-4 (Homo sapiens) (P05556 whole entry, looked up): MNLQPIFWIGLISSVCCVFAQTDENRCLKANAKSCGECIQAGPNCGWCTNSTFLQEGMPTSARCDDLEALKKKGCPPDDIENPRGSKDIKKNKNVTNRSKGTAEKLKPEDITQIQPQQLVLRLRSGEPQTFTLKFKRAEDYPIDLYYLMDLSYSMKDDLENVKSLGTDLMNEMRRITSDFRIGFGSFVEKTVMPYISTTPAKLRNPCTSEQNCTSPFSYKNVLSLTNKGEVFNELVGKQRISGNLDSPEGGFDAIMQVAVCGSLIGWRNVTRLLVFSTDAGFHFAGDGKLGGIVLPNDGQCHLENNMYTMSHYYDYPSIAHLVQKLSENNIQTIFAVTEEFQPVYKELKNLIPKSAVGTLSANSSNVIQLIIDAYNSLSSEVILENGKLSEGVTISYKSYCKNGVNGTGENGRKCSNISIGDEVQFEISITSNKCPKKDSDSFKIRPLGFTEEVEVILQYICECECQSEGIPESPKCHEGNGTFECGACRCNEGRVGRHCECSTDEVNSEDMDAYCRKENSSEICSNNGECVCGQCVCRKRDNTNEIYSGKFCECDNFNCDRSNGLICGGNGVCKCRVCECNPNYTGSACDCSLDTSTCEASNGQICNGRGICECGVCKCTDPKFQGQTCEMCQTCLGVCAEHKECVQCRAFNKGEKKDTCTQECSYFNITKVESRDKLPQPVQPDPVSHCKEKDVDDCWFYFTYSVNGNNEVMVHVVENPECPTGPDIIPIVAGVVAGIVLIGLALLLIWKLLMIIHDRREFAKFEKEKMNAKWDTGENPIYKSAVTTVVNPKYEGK
Chain of Integrin beta-1 (Homo sapiens) + Integrin alpha-4 (Homo sapiens) (P13612 whole entry, looked up): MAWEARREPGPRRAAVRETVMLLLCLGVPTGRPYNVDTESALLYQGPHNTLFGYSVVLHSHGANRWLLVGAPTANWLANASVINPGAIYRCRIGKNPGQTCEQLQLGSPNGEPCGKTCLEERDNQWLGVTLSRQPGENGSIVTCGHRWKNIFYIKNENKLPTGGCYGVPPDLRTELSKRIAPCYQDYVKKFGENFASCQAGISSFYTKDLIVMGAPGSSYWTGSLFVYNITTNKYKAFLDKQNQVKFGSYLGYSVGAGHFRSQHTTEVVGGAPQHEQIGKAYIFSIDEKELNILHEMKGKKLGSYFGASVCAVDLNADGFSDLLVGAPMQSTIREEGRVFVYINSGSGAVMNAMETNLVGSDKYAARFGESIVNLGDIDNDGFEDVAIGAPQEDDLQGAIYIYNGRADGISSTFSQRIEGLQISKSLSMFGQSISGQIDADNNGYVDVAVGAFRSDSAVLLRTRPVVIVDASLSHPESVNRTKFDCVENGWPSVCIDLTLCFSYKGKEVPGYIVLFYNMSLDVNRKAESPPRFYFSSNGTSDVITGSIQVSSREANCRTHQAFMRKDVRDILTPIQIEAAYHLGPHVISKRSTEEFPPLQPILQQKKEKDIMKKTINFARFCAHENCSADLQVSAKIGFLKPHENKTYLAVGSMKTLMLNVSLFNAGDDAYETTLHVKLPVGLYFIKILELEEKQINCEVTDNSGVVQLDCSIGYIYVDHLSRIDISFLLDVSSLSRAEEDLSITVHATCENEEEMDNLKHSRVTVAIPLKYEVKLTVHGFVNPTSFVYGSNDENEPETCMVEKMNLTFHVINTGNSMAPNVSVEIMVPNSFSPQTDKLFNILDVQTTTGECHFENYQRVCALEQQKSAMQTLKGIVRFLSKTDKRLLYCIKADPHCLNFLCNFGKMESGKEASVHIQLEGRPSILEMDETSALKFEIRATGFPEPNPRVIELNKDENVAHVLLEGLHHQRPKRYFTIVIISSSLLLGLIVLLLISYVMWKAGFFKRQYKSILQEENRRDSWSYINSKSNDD

CC1(C)[C@@H](O)CC[C@]2(C)[C@H]3C(=O)C=C4[C@@H]5C[C@@](C)(C(=O)O)CC[C@]5(C)CC[C@@]4(C)[C@]3(C)CC[C@@H]12
64.3%: double positive events [6]
inactive: percent of DMSO control GFP [1] 98.8% | GFP response vs DMSO [2] 100% | percent response of DMSO control [3] 89.6% | GFP response vs DMSO [4] 112% | GFP response, % of DMSO [5] 91% | vesicle binding response [6] 698% | inhibition [7] 13% | superoxide response (% of plate) [8] 82.7% | aptamer binding inhibition [9] 7% | response [10] 7.4% | inhibition [11] -5.72% | response [12] 0.36% | binding (% of control) [13] 97.6% | efflux inhibition (fraction of control) [14] 0.11 | inhibition [15] 15% | differentiation response [16] 16.9%

COc1ccc(NC(=S)N2CCN(CCN3C(=O)c4cccc5cccc(c45)C3=O)CC2)cc1
59.1%: double positive events [6]
inactive: percent of DMSO control GFP [1] 101% | GFP response vs DMSO [2] 129% | percent response of DMSO control [3] 104% | GFP response vs DMSO [4] 90.2% | GFP response, % of DMSO [5] 91.9% | vesicle binding response [6] 31.6% | inhibition [7] -6.15% | superoxide response (% of plate) [8] 86.5% | aptamer binding inhibition [9] 0% | response [10] -4.94% | inhibition [11] 24.4% | response [12] -0.62% | binding (% of control) [13] 105% | efflux inhibition (fraction of control) [14] 0.34 | inhibition [15] 9% | differentiation response [16] 18%

S=C(NCc1ccccc1)NCc1cccc(CNC(=S)NCc2ccccc2)c1
62.4%: double positive events [6]
inactive: percent of DMSO control GFP [1] 105% | GFP response vs DMSO [2] 98.6% | percent response of DMSO control [3] 93.8% | GFP response vs DMSO [4] 108% | GFP response, % of DMSO [5] 120% | vesicle binding response [6] 205% | inhibition [7] 9.1% | superoxide response (% of plate) [8] 81.9% | aptamer binding inhibition [9] -2% | response [10] -21.3% | inhibition [11] 2.64% | response [12] -2.61% | binding (% of control) [13] 100% | efflux inhibition (fraction of control) [14] 0.33 | inhibition [15] 2% | differentiation response [16] 1.91%

Cc1ccc2c(c1)c1c3n2CCCN(Cc2ccccc2)C3CCC1 (stereo unspecified)
77.6%: double positive events [6]
inactive: percent of DMSO control GFP [1] 100% | GFP response vs DMSO [2] 104% | percent response of DMSO control [3] 105% | GFP response vs DMSO [4] 103% | GFP response, % of DMSO [5] 92.5% | vesicle binding response [6] 490% | inhibition [7] -27.7% | superoxide response (% of plate) [8] 81.8% | aptamer binding inhibition [9] 0% | response [10] 14.8% | inhibition [11] -2.35% | response [12] -2.93% | binding (% of control) [13] 102% | efflux inhibition (fraction of control) [14] 0.33 | inhibition [15] 6% | differentiation response [16] 8.8%

CCCCCCCC(=O)OCC(O)CO (stereo unspecified)
60.6%: double positive events [6]
inactive: percent of DMSO control GFP [1] 108% | GFP response vs DMSO [2] 103% | percent response of DMSO control [3] 97.8% | GFP response vs DMSO [4] 92.7% | GFP response, % of DMSO [5] 90.3% | vesicle binding response [6] 45.8% | inhibition [7] 0.58% | superoxide response (% of plate) [8] 110% | aptamer binding inhibition [9] 3% | response [10] -8.74% | inhibition [11] -8.36% | response [12] 4.53% | binding (% of control) [13] 98.7% | efflux inhibition (fraction of control) [14] 0.02 | inhibition [15] 5% | differentiation response [16] 2.2%

CC(=O)N[C@@H](CS)C(=O)O
inactive: percent of DMSO control GFP [1] 101% | GFP response vs DMSO [2] 111% | percent response of DMSO control [3] 95.8% | GFP response vs DMSO [4] 131% | GFP response, % of DMSO [5] 101% | vesicle binding response [6] 159% | inhibition [7] -3.16% | superoxide response (% of plate) [8] 89.1% | aptamer binding inhibition [9] 5% | response [10] 7.69% | inhibition [11] -18.7% | response [12] 0.13% | binding (% of control) [13] 104% | efflux inhibition (fraction of control) [14] -0.03 | inhibition [15] 19% | differentiation response [16] 7.2%
64.2%: double positive events [6]

COc1ccc(-c2coc3c(CN4CCOCC4)c(O)ccc3c2=O)cc1
active: inhibition [11] 55.9%
inactive: percent of DMSO control GFP [1] 105% | GFP response vs DMSO [2] 99.7% | percent response of DMSO control [3] 109% | GFP response vs DMSO [4] 93.7% | GFP response, % of DMSO [5] 105% | vesicle binding response [6] 118% | inhibition [7] -5.11% | superoxide response (% of plate) [8] 103% | aptamer binding inhibition [9] -6% | response [10] -34.4% | response [12] -2.03% | binding (% of control) [13] 103% | efflux inhibition (fraction of control) [14] 0.31 | inhibition [15] -5% | differentiation response [16] -3.11%
57.5%: double positive events [6]

O=C(COc1cc(O)c2c(=O)c3ccccc3oc2c1)OCc1ccccc1
inactive: percent of DMSO control GFP [1] 101% | GFP response vs DMSO [2] 104% | percent response of DMSO control [3] 109% | GFP response vs DMSO [4] 85.5% | GFP response, % of DMSO [5] 97.6% | vesicle binding response [6] 152% | inhibition [7] -3.57% | superoxide response (% of plate) [8] 101% | aptamer binding inhibition [9] -2% | response [10] -4.65% | inhibition [11] -5.28% | response [12] 4.03% | binding (% of control) [13] 93.3% | efflux inhibition (fraction of control) [14] -0.01 | inhibition [15] 0% | differentiation response [16] 12.9%
61%: double positive events [6]
